Screens (PubChem)
HSF1 inh – HSF1 inhibition; 300,000 compounds, 0.77% hits; NIH3T3-HGL HSE-luciferase, MG132-induced, luminescence 8 h; hits give low values; AID 2098; activity change, negative = inhibition, % at 7.5 µM (by protocol);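 active = more than half of replicate wells show activity change below -50%, luminescence cut by over half; inconclusive = some wells, but at most half, below -50%; inactive = no replicate well below -50%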;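 note: luciferase reports HSF-1 transcriptional activity via heat shock element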
HSF-1 act – increases HSF-1 driven luciferase reporter signal; NIH3T3-HGL HSF-1 luciferase reporter, MG132, 8 h; 100% = twice DMSO control signal; activation, % at 9 µM; 300,000 compounds, 1.7% hits;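 active = mean replicate activation of at least 50% with a set share of replicates each reaching 50%; inconclusive = only one of those two conditions met; inactive = mean below 50% and too few replicates reaching it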
esBAF inh – SWI/SNF esBAF complex inhibition. 350,000 compounds, 2% hits. mouse ES cells, Bmi1-luciferase knock-in reporter, 24 h; 100% = twice the neutral-well signal. reporter increase, % at 12.5 µM; in the data active = activation above about 40%; inconclusive = no clear call, values can overlap the other calls;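 note: a rise in the Bmi1 reporter signal indicates esBAF inhibition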
Vif inh – blocks HIV Vif function. HEK293T cells, Vif self-association by quenched fluorescence, imaging, 24 h. inhibition, % at 7.49 µM. 340,000 compounds, 0.35% hits. AID 602346; in the data active = inhibition above about 50%, passing the limit was not always enough; inconclusive = no clear call, values can overlap the other calls; inactive = below about 31%
Each line names hits and unclear results; the compound was inactive in the other large screens. Shown are actives, neighbours in structure and some others; about 3.4% of the full set was active somewhere.

c1ccc(-c2nn[nH]n2)nc1	HSF1 inh -59 (no result: esBAF inh)
CCNC(=O)Nc1ccc2c(c1)C(=O)N(C)[C@@H]1CC[C@H](CC(=O)NCc3ccc(F)cc3)O[C@H]1CO2	none (no result: HSF1 inh, HSF-1 act, Vif inh)
Cc1ccc(C)c(NC(=O)CN(C)C(=O)c2cccc(S(=O)(=O)N3CCN(Cc4ccccc4)CC3)c2)c1	none
C[C@@H]1CN([C@H](C)CO)C(=O)c2cc(NS(=O)(=O)c3cn(C)cn3)ccc2O[C@@H](C)CCCCO[C@H]1CN(C)Cc1ccncc1	none (no result: HSF1 inh, HSF-1 act, Vif inh)
CN(C)CCCNC(=O)[C@H]1[C@H](CO)[C@H]2Cn3c(ccc(-c4ccccc4)c3=O)[C@H]2N1C	none (no result: HSF1 inh, HSF-1 act, Vif inh)
COC(=O)C[C@@H]1CC[C@H]2[C@@H](COc3ccc(NS(=O)(=O)c4cccc(F)c4)cc3C(=O)N2C)O1	none (no result: HSF1 inh, HSF-1 act, Vif inh)
CCOc1ccc(CC(=O)N2CCC3(CC2)NCCc2[nH]cnc23)cc1	HSF1 inh -62
COc1ccc(-c2ccc3c(c2)[C@@H]2[C@@H](CCN2C(=O)c2ccc4c(c2)OCO4)[C@H](CO)N3C)cc1	none (no result: HSF1 inh, HSF-1 act, Vif inh)
Cn1cc(CN2CCc3c([nH]c4ccccc34)C2C2CCCCC2)cn1 (configuration not stated)	none
CC(=O)N1CCN(c2ccc(NC(=O)c3cccc(F)c3)cc2)CC1	esBAF inh 54 (no result: HSF1 inh, HSF-1 act)
COc1cccc(NC(=O)c2nn(C)cc2Br)c1	esBAF inh 55
O=c1c(-c2ccc(O)cc2)coc2cc(O)cc(O)c12	esBAF inh 57.2
Cc1noc(C)c1NC(=O)Nc1ccc2c(c1)C(=O)N([C@@H](C)CO)C[C@H](C)[C@@H](CN(C)C(=O)c1ccccc1)OCCCC[C@@H](C)O2	none (no result: HSF1 inh, HSF-1 act, Vif inh)
Cc1cc(C)nc(Sc2nc(Cl)nc(N(c3ccccc3)c3ccccc3)n2)n1	HSF-1 act 54
C=C(C)CN(CC)C(=O)CCc1nnc(CCCc2ccccc2)o1	HSF-1 act inconclusive (no result: esBAF inh)
O=C(C[C@@H]1CC[C@H](NC(=O)Cc2cccnc2)[C@H](CO)O1)Nc1ccc(-c2ccccc2)cc1	none (no result: HSF1 inh, HSF-1 act, Vif inh)
COc1cccc(OCc2cc(C(=O)NC(C)c3cnn(C)c3C)no2)c1 (configuration not stated)	esBAF inh 44
Cc1ccccc1CN1CCNC1=O	none
Cc1csc(SCC(=O)Nc2cccc(S(=O)(=O)N3CCCC3)c2)n1	none
Cc1cc(/C=N/NC(=O)c2ccoc2C)cc(C)c1O	esBAF inh 69 (no result: HSF1 inh, HSF-1 act, Vif inh)
CCNC(=O)C[C@H]1CC[C@H]2[C@H](COc3ccc(NC(=O)c4ccccc4Cl)cc3C(=O)N2C)O1	none (no result: HSF1 inh, HSF-1 act, Vif inh)
CC(=O)c1c(C)[nH]c(C(=O)NCCc2cccc(C)c2)c1C	esBAF inh 74.9
CC(C)(C)C1CCC(C(=O)Nc2nccs2)CC1 (configuration not stated)	esBAF inh 53
O=C1NC(=O)/C(=C\c2ccc(OCc3cccc(C(=O)O)c3)c(Cl)c2)N1	HSF1 inh -55.5
CN(C)c1ccc(C(=O)OCC(=O)N2CCCC2)cc1	none
COc1ccc(CN(C)C[C@H]2OCCCC[C@H](C)Oc3ccc(NC(=O)c4ccncc4)cc3C(=O)N([C@H](C)CO)C[C@H]2C)cc1	none (no result: HSF1 inh, HSF-1 act, Vif inh)
CC1CCN(CCc2nc3cc(NC(=O)Nc4ccccc4)ccc3n2C)CC1	HSF-1 act 177, esBAF inh 44
CC(=O)COc1ccccc1OC(=O)c1ccco1	HSF1 inh -51
CCOC(=O)N1C(=O)[C@@](CC)(c2ccccc2)N1C(=O)OCC	HSF1 inh -55
COc1cccc(NC(=S)N(CCC(C)C)C2CCN(C(C)=O)CC2)c1	HSF1 inh -76
Cc1cccc(CN2CCNC2=O)c1	HSF1 inh -71 (no result: Vif inh)
C[C@H](O)C#Cc1cnc2c(c1)C(=O)N([C@H](C)CO)C[C@H](C)[C@@H](CN(C)Cc1cncnc1)O2	none (no result: HSF1 inh, HSF-1 act, Vif inh)
COc1ccc(NC(=O)Nc2ccc3c(c2)C(=O)N([C@H](C)CO)C[C@H](C)[C@H](CN(C)S(=O)(=O)c2cn(C)cn2)O3)cc1	none (no result: HSF1 inh, HSF-1 act, Vif inh)
Cc1ccc(Cn2nc(C)c(NC(=O)CCCn3nc([N+](=O)[O-])c(Cl)c3C)c2C)cc1	none (no result: esBAF inh)
O=C(COc1ccccc1[N+](=O)[O-])Nc1ccc2c(c1)CCC2	esBAF inh 79.0 (no result: HSF1 inh, HSF-1 act)
COc1ccc(Cc2c(-c3cccc(Cl)c3)nc3c(C)cc(Br)cn23)c(C)c1	none (no result: HSF1 inh, HSF-1 act, Vif inh)
COc1ccc(C)cc1NC(=O)C/C(C)=N/NC(=O)Cc1cccc2ccccc12	HSF-1 act 109
Cn1nc(C(F)(F)F)c2cc(C(=O)Nc3ccc(F)cc3)sc21	none (no result: esBAF inh)
COc1cc(/C=N/Nc2nncn2/N=C/c2ccc(O)c(OC)c2)ccc1O	none (no result: esBAF inh)
O=C(Nc1nc(COc2ccccc2)cs1)C1CCC1	esBAF inh 64 (no result: Vif inh)
Nc1ncnc2oc(-c3ccco3)c(-c3ccco3)c12	HSF1 inh -53.1 (no result: Vif inh)
Cc1ccnc(NC(=O)CNC(=O)c2ccc(C)s2)c1	esBAF inh inconclusive
CCC(=O)Nc1ccc2c(c1)C(=O)N(C)C[C@H](OC)[C@@H](C)CN[C@@H](C)CO2	none (no result: HSF1 inh, HSF-1 act, Vif inh)
Cc1ccc(S(=O)(=O)Nc2ccc3c(c2)C(=O)N([C@@H](C)CO)C[C@H](C)[C@H](CN(C)S(=O)(=O)c2ccc(C)cc2)OCCCC[C@H](C)O3)cc1	none (no result: HSF1 inh, HSF-1 act, Vif inh)
O=c1oc(CCCO)cc2ccc(C#Cc3ccsc3)cc12	esBAF inh 67 (no result: HSF1 inh, HSF-1 act)
COc1ccc2c(CN3CCCCCCC3)cc(=O)oc2c1	esBAF inh 48 (no result: HSF1 inh, HSF-1 act, Vif inh)
CC(=O)c1c(C)[nH]c(C(=O)COC(=O)Cc2ccccc2F)c1C	esBAF inh 56.0 (no result: HSF1 inh, HSF-1 act)
COc1ccc(Cc2nc3ccc(C(=O)NC(C)C)cc3o2)cc1	esBAF inh 50.6
CSc1ccccc1NC(=O)COc1ccc(Cl)cc1Cl	esBAF inh 47.4
C[C@@H]1CCCCO[C@H](CN(C)C(=O)CCCN(C)C)[C@@H](C)CN([C@H](C)CO)C(=O)c2cc(NS(=O)(=O)c3cccs3)ccc2O1	none (no result: HSF1 inh, HSF-1 act, Vif inh)
Cc1noc(C)c1NC(=O)Nc1ccc2c(c1)CC(=O)N([C@@H](C)CO)C[C@H](C)[C@H](CN(C)S(C)(=O)=O)O2	none (no result: HSF1 inh, HSF-1 act, Vif inh)
COc1ccc(-c2nnc(SC(C)C(=O)Nc3cccc(Cl)c3)o2)cc1 (configuration not stated)	HSF-1 act 109
COc1ccc(-c2coc3cc(O)cc(O)c3c2=O)cc1	esBAF inh 46.3
COC(=O)c1cc2occc2n1Cc1nc(-c2ccc(Cl)cc2)oc1C	none
Clc1cccc(/C=N/Nc2ncnc3ccccc23)c1	esBAF inh 53
COc1ccc(NC(=O)Nc2cccc(F)c2)c(OC)c1	none
Cc1ccc(-n2nnnc2SCC(N)=O)c(C)c1	none
Cc1ccc(-c2nc(Nc3cccc(C)c3)sc2CC(=O)O)cc1	none
COc1ccncc1-c1ccc(C2=CC(=O)CC(C)(C)C2=O)cc1	esBAF inh 65.2 (no result: HSF1 inh, HSF-1 act, Vif inh)
CCN1C(=Nc2ccc(Cl)cc2)SC/C1=C\C(=O)OC	esBAF inh 61
c1cncc(CSc2ccc(-c3ccc4c(c3)OCO4)nn2)c1	HSF-1 act inconclusive, esBAF inh 49.1
CN(C)S(=O)(=O)c1ccc(C(=O)Nc2nc3ccccc3[nH]2)cc1	esBAF inh 66
Cc1ccc(C(=O)NCCc2c[nH]c3ccccc23)c(C)c1	esBAF inh 70.7
O=C(N/N=C/c1ccco1)c1cc(-c2ccccc2)nc2ccccc12	none
CCc1cc2c(=O)[nH]c(-c3ccccn3)nc2s1	HSF-1 act 215.1 (no result: esBAF inh)
Cc1ccc(S(=O)(=O)Nc2ccc3c(c2)C(=O)N([C@@H](C)CO)C[C@@H](C)[C@@H](CN(C)Cc2ccncc2)OCCCC[C@H](C)O3)cc1	none (no result: HSF1 inh, HSF-1 act, Vif inh)
Cc1cc(C(=O)COC(=O)c2ccc[nH]c2=O)c(C)n1-c1ccccc1F	HSF1 inh -51 (no result: esBAF inh)
O=C(Nc1ccc2c(c1)OCCO2)c1cc2sccc2n1Cc1ccccc1	esBAF inh 49
